Measurements: PubChem BioAssay AID1520 (The Scripps Research Institute Molecular Screening Center, 2009)
The other results are listed elsewhere or left out. Active and inactive are the calls of the source.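 Rule for the calls: active = cell growth inhibition above the hit limit set in the earlier mutant JAK2 cell screen (cut at about 27% in these data); inactive = the rest.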

Assay: parental Ba/F3 cell viability inhibition, counter-screen for JAK2V617F inhibitor project, murine pro-B, CellTiter-Glo luminescence (AID 1520);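 note: plate controls were DMSO-treated cells for no effect and JAK Inhibitor I control wells for full effect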
Details: at 5.6 µM, active compounds read high

With `CN(C)CC1Oc2ccccc2OC1(O)c1ccccc1` (stereo unspecified) the inhibition was 34.6% (active).
